From PubChem BioAssay
MITF primary = MITF inhibitors, primary screen, biochemical, AlphaScreen, human | hit rate 0.91% among 650,000 | Microphthalmia-associated transcription factor (Homo sapiens), O75030 | AlphaScreen MITF homodimerization, bead proximity signal | inhibition, % at 2.6 µM; in the data active means inhibition above about 50%;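 further: 0% = vehicle wells with protein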
Target sequence (O75030 whole entry, looked up): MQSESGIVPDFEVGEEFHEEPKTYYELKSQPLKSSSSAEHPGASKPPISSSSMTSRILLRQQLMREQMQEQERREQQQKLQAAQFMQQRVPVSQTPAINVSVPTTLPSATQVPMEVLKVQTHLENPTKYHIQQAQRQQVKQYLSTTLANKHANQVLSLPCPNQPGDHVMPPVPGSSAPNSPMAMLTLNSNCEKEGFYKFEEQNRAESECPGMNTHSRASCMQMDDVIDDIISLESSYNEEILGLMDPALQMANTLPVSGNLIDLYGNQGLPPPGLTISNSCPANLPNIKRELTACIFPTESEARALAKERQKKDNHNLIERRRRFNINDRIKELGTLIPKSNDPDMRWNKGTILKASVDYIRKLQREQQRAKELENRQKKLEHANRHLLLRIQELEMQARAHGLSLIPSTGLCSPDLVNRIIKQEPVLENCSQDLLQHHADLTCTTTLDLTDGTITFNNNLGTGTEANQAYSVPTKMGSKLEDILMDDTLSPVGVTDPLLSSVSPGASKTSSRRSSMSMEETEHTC
GPR151 ag = activators of human GPR151, primary screen, cell-based, PathHunter beta-arrestin, luminescence; PathHunter beta-arrestin GPR151 cells; AID 1508602, 2020; hit rate 1% among 650,000; G-protein coupled receptor 151 (Homo sapiens), Q8TDV0; activation, % at 11.2 µM; in the data active means activation above about 4.9%;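 further: 0% = median of compound wells and 100% = cells with positive control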
TEAD-YAP inh = TEAD-YAP interaction inhibition, primary screen, TEAD-YAP interaction inhibitor project, luminescence, HEK-TIYL cells | hit rate 1.4% among 640,000 | TEAD-Gal4/YAP UAS-luciferase luminescence | inhibition, % at 9.12 µM; in the data active means inhibition above about 32%;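 further: 0% = median of test compound wells and 100% = reference inhibitor wells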
FBW7 activator = FBW7 E3 ligase activators, primary screen, biochemical, AlphaScreen, human; F-box/WD repeat-containing protein 7 (Homo sapiens), Q969H0; AlphaScreen FBW7–phospho-cyclin E peptide binding, activator screen; normalized activity (activation), % at 26.1 µM; hit rate 0.13% among 650,000; AID 1259310, 2017; in the data active means normalized activity above about 1.9%;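 further: purified mutant Fbw7 with reduced substrate affinity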
* = called active by the depositor. This is a sample that favours compounds with a hit; in the whole collection about 3.5% have one here.

SMILES	MITF primary	GPR151 ag	TEAD-YAP inh	FBW7 activator
CS(=O)(=O)N(CC(=O)N/N=C/c1cc(Cl)cc(Cl)c1O)c1ccccc1	8	1	58*	0
O=C(CCN1N=C(c2ccccc2)CCC1=O)NC1CCCCCCC1	32	0	-8	0
Cc1csc(NC(=O)CSc2nnc(-c3ccccc3O)n2-c2ccccc2)n1	-1	-1	57*	0
COC(=O)C1CCN(c2ccc([N+](=O)[O-])cc2[N+](=O)[O-])CC1	12	2	-3	1
CCOc1ccc(S(=O)(=O)Nc2ccc(-c3cn4nc(OC)ccc4n3)cc2)cc1	-17	0	-32	0
CCCC(c1nnnn1CC1CCCO1)N1CCN(C(=O)c2ccco2)CC1 (configuration not stated)	11	-1	11	0
CCCN(Cc1ccc(OC)c(OC)c1)CC1CC1	0	0	-1	0
Cc1ccc(Nc2cc(C#N)c(C#N)cc2[N+](=O)[O-])cc1	-4	-1	15	0
O=C(NCc1ccco1)/C(=C/c1ccc(Cl)cc1)NC(=O)c1ccccc1	3	0	5	0
COc1ccc(C2=CC(c3cc(OC)ccc3OC)n3ncnc3N2)cc1 (configuration not stated)	0	-1	50*	0
CCC(C)NC(=O)CSc1nc(NCCc2ccc(OC)c(OC)c2)c2ccccc2n1 (configuration not stated)	-5	-1	-2	0
CC(C)n1cnc2c(NC3CC3)nc(-c3ccccc3)nc21	-3	0	1	0
CCOC(=O)/C(C(N)=O)=C(\O)C(=O)/C=C(\O)c1ccc(C)cc1	0	1	-5	0
O=c1c(Cl)c(Cl)cnn1-c1cccc(C(F)(F)F)c1	10	-1	18	0
CN(CCc1nc2ccc(F)cc2[nH]1)C(=O)c1cc(COc2cccc3cnccc23)on1	2	0	55*	0
COc1ccc(Cl)cc1NS(=O)(=O)c1cc(C)ccc1OC	3	0	-2	0
COc1ccc(-c2nc3ccccc3c(=O)n2NCc2ccc(Br)cc2)cc1OC	2	1	-17	0
CC(C)C(OC(=O)c1ccco1)C(=O)NCc1ccccc1 (configuration not stated)	-5	1	59*	0
CC1CC(C)(C)Nc2ccc(OC(=O)CN3C(=O)c4ccccc4C3=O)cc21 (configuration not stated)	10	-2	11	0
CC(C)C(=O)N1CCCC(c2nnc(-c3ccccc3F)s2)C1 (configuration not stated)	8	-6	93*	0
O=C1c2ccccc2C(=O)N1/N=C/c1ccc(O)c(O)c1O	92*	1	-5	0
Oc1ccc(CCNc2nc(Nc3ccccc3)nc3c2ncn3-c2ccccc2)cc1	-1	-2	13	0
N#CC(C#N)=NNc1ccc(SC(F)F)cc1	6	1	74*	0
O=C1/C(=C/c2ccncc2)CCC/C1=C\c1ccncc1	-2	0	59*	0
CC(C)CNc1nccn2c(-c3cccc4cccnc34)cnc12	-12	1	42*	0
SMILES	MITF primary	GPR151 ag	TEAD-YAP inh	FBW7 activator
CCOC(=O)c1c(C)sc(C=O)c1NC(=O)c1ccc(Cl)cc1	-14	0	-3	0
CCCCNC1CCN(c2cccc(NC(=O)c3ccccc3OC)c2)CC1	29	3	41*	0
COc1cccc(N/C(N)=N/c2nc(C)cc(C)n2)c1	-22	1	53*	0
OC1CCC(Nc2nc(NC3CCN(Cc4ccccc4)CC3)c3ncn(-c4ccsc4)c3n2)CC1 (configuration not stated)	-5	4	60*	0
CCOc1c(Br)cc(/C=C2\C(=O)ON=C2C)cc1OC	78*	2	-8	0
Cc1oc2cc(O)cc(O)c2c(=O)c1-c1ccc2c(c1)OCCCO2	7	0	43*	0
Cc1cc(Nc2ccc3c(c2)OCO3)nc(-n2nc(C)cc2C)n1	-5	-1	61*	0
COc1ccccc1C(Nc1cc(C)ccn1)c1ccc2cccnc2c1O (configuration not stated)	24	0	84*	0
CCOC(=O)C1=C(C)N=c2s/c(=C/c3ccc(-c4ccc([N+](=O)[O-])cc4)o3)c(=O)n2C1c1c(OC)ccc2ccccc12 (configuration not stated)	11	-1	-2	0
O=C(Cc1ccc([N+](=O)[O-])cc1)OCC(=O)c1ccc2ccccc2c1	20	1	46*	0
O=C(Cn1ncc2c(=O)oc3ccccc3c21)N1CCN(c2ccccc2)CC1	7	1	2	0
c1ccc(C(CCn2ccnc2)Nc2nncc(-c3ccc4c(c3)OCO4)n2)cc1 (configuration not stated)	6	-1	45*	0
O=S(=O)(Nc1cccc2cccnc12)c1ccc2ccccc2c1	13	0	16	-1
C(=N\Nc1cccc2cccnc12)/c1ccccn1	38	-3	24	0
CC[n+]1ccc(/C=C2\C=Cc3cc(C)ccc3N2C)cc1	20	0	58*	0
CS(=O)(=O)c1ccccc1C(=O)Nc1nc2ccc([N+](=O)[O-])cc2s1	9	1	4	0
CCOc1ccc(NC(=O)N2CCc3nc(N4CCOCC4)[nH]c(=O)c3C2)cc1	11	0	-1	0
CCn1c(=O)n(CC(=O)NCC2COc3ccccc3O2)c(=O)c2ccccc21 (configuration not stated)	6	-1	-2	0
Nc1ccc(O)c(-c2nc3cc(Cl)ccc3o2)c1	4	-2	-43	0
CCOC(=O)C1CCCN(c2c(N3CCN(c4cccc(Cl)c4)CC3)c(=O)c2=O)C1 (configuration not stated)	-7	1	8	0
O=C(N/N=C/c1cccc([N+](=O)[O-])c1O)c1cccc([N+](=O)[O-])c1	53*	0	8	-1
O=C(O)c1ccc([C@@H]2Nc3c(F)cccc3[C@@H]3C=CC[C@@H]32)cc1	70*	1	2	-1
Cc1cccn2c(CNCCSc3ncn[nH]3)c(C(=O)N(C)CCc3ccccc3)nc12	-1	-1	8	0
CCCNc1nc(Nc2nccc3ccccc23)nc2c1ncn2-c1ccsc1	9	0	65*	0
O=C(Nc1ccc2c(c1)OCCO2)c1ccc2ccccc2c1	6	-7	87*	0
SMILES	MITF primary	GPR151 ag	TEAD-YAP inh	FBW7 activator
Cc1ccc(-c2c[n+]3ccccc3n2-c2ccccc2)cc1	-9	1	80*	0
COc1cc(OC)cc(C(=O)Nc2cc(C(=O)N(C)Cc3ccccc3)ccc2N2CC3CC(C2)c2cccc(=O)n2C3)c1 (configuration not stated)	-4	0	0	0
CCCN(CCC)CCNC(=O)c1nn(-c2ccc(OCC)cc2)c(=O)c2ccccc12	7	-1	-4	0
OC(c1cn2cc(-c3ccccc3)nc2s1)(C(F)(F)F)C(F)(F)F	-4	-8	55*	0
C=CCN(c1ccc(C(=O)Nc2ccc(OC)cc2)cc1)S(C)(=O)=O	-1	-2	-25	0
O=C(CCc1ccccc1)Nc1ccc(C(=O)N2CCCCC2)cc1	-15	0	3	0
COCCOC(=O)c1[nH]c2c(c1C)C(=O)CC(c1ccco1)C2 (configuration not stated)	5	0	49*	0
